Experimental data published in PubChem BioAssay AID1159580 (chemical genetic matrix, 2015).
Values joined by “and” are separate entries in the source; they are usually repeats but may differ in a detail not shown here. Equal entries are not always repeated. Hit rate of the full screen: of about 5,500 compounds, about 2,000 (36%) were called active. Another 18% or so got no clear call; they are omitted. Rule as the data show it: active = normalized growth mostly below about 0.91 (no sharp cut-off); inconclusive = no clear call, values can overlap the other calls; inactive = mostly above about 0.92. This is one part of the list.

Assay: chemical genetic growth profiling, strain panel (AID 1159580);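 also: tested at 20 µM; growth read once vehicle control cultures reached saturation at 30 °C; 1 = growth at the plate median or of vehicle wells; lower values mean less growth of the strain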
Settings: S. cerevisiae deletion strains, growth OD

Measured: normalized growth

CSc1nc(NC(C)C)nc(NC(C)C)n1
inactive: locus YAL013W, strain DEP1, stronger effect = lower value 1.01 | locus YAL021C, strain ccr4, stronger effect = lower value 0.969 | locus YAL026C, strain drs2, stronger effect = lower value 0.969 | locus YAL030W, strain snc1, stronger effect = lower value 0.98 | locus YBL061C, strain skt5, stronger effect = lower value 0.968 | locus YBR009C, strain hhf1, stronger effect = lower value 0.979 | locus YBR021W, strain FUR4, stronger effect = lower value 1.04 | locus YBR023C, strain chs3, stronger effect = lower value 0.957 | locus YBR171W, strain sec66, stronger effect = lower value 0.954 | locus YBR229C, strain ROT2, stronger effect = lower value 0.999 | locus YBR231C, strain swc5, stronger effect = lower value 0.961 | locus YBR279W, strain paf1, stronger effect = lower value 0.972 | locus YCL011C, strain gbp2, stronger effect = lower value 0.966 | locus YCL016C, strain dcc1, stronger effect = lower value 0.967 | locus YCL029C, strain bik1, stronger effect = lower value 1.01 | locus YCL061C, strain MRC1, stronger effect = lower value 0.979 | locus YCL069W, strain vba3, stronger effect = lower value 0.975 | locus YCR088W, strain abp1, stronger effect = lower value 0.986 | locus YDL005C, strain med2, stronger effect = lower value 0.981 | locus YDL035C, strain GPR1, stronger effect = lower value 1.02 | locus YDL040C, strain nat1, stronger effect = lower value 0.962 | locus YDL074C, strain BRE1, stronger effect = lower value 1.01 | locus YDL101C, strain DUN1, stronger effect = lower value 1.02 | locus YDL134C, strain PPH21, stronger effect = lower value 1 | locus YDL185W, strain tfp1, stronger effect = lower value 1.03 | locus YDL192W, strain arf1, stronger effect = lower value 1.01 | locus YDR001C, strain nth1, stronger effect = lower value 0.979 | locus YDR069C, strain doa4, stronger effect = lower value 0.977 | locus YDR101C, strain arx1, stronger effect = lower value 1.01 | locus YDR137W, strain rgp1, stronger effect = lower value 0.848 | locus YDR150W, strain NUM1, stronger effect = lower value 0.994 | locus YDR159W, strain sac3, stronger effect = lower value 0.967 | locus YDR162C, strain NBP2, stronger effect = lower value 1.02 | locus YDR195W, strain ref2 0.998 | locus YDR297W, strain sur2, stronger effect = lower value 0.975 | locus YDR318W, strain mcm21, stronger effect = lower value 1.03 | locus YDR334W, strain swr1, stronger effect = lower value 0.968 | locus YDR335W, strain msn5, stronger effect = lower value 0.969 | locus YDR388W, stronger effect = lower value 1.01 | locus YDR392W, strain spt3, stronger effect = lower value 0.958 | locus YDR502C, strain sam2, stronger effect = lower value 1.01 | locus YEL003W, strain gim4, stronger effect = lower value 0.972 | locus YEL037C, strain rad23, stronger effect = lower value 0.975 | locus YEL061C, strain CIN8 (second series), stronger effect = lower value 0.961 | locus YEL061C, strain CIN8, stronger effect = lower value 1 | locus YER015W, strain faa2, stronger effect = lower value 0.973 | locus YER016W, strain bim1, stronger effect = lower value 0.966 | locus YER110C, stronger effect = lower value 1 | locus YER111C, strain swi4, stronger effect = lower value 0.977 | locus YER155C, strain BEM2 (second series), stronger effect = lower value 0.952 | locus YER155C, strain BEM2, stronger effect = lower value 1.01 | locus YER167W, strain BCK2, stronger effect = lower value 0.995 | locus YFR010W, strain ubp6, stronger effect = lower value 0.978 | locus YGL078C, strain dbp3, stronger effect = lower value 1.01 | locus YGL086W, strain mad1, stronger effect = lower value 1.01 | locus YGL167C, strain pmr1, stronger effect = lower value 0.958 | locus YGL173C, strain kem1, stronger effect = lower value 0.964 | locus YGL227W, strain vid30, stronger effect = lower value 0.956 | locus YGL240W, strain doc1, stronger effect = lower value 0.95 | locus YGL248W, strain PDE1, stronger effect = lower value 1.01 | locus YGL253W, strain hxk2, stronger effect = lower value 0.973 | locus YGR078C, strain PAC10, stronger effect = lower value 1.01 | locus YGR135W, strain pre9, stronger effect = lower value 1.01 | locus YGR229C, strain SMI1, stronger effect = lower value 1.02 | locus YGR252W, strain gcn5, stronger effect = lower value 1.14 | locus YHR013C, strain ard1, stronger effect = lower value 0.944 | locus YHR027C, strain rpn1, stronger effect = lower value 0.972 | locus YHR030C, strain SLT2, stronger effect = lower value 1.02 and 1.03 | locus YHR079C, strain IRE1 (second series), stronger effect = lower value 1.01 | locus YHR079C, strain IRE1, stronger effect = lower value 1.03 | locus YHR094C, strain hxt1, stronger effect = lower value 1 | locus YHR129C, strain ARP1, stronger effect = lower value 1.01 | locus YHR142W, strain chs7, stronger effect = lower value 0.95 | locus YHR200W, strain rpn10, stronger effect = lower value 1.01 | locus YIL066C, strain RNR3, stronger effect = lower value 1.03 | locus YIL073C, strain SPO22, stronger effect = lower value 1.02 | locus YIL125W, strain kgd1, stronger effect = lower value 1.01 | locus YIR030C, strain dcg1, stronger effect = lower value 1.02 | locus YJL092W, strain hpr5, stronger effect = lower value 0.981 | locus YJL095W, strain BCK1 (second series), stronger effect = lower value 0.968 | locus YJL095W, strain BCK1, stronger effect = lower value 0.988 and 0.974 | locus YJL115W, strain asf1, stronger effect = lower value 0.978 | locus YJL129C, strain trk1, stronger effect = lower value 0.962 | locus YJL134W, strain LCB3, stronger effect = lower value 1.02 | locus YJL154C, strain vps35, stronger effect = lower value 0.977 | locus YJL164C, strain tpk1, stronger effect = lower value 0.969 | locus YJL166W, strain qcr8, stronger effect = lower value 0.978 | locus YJL168C, strain set2, stronger effect = lower value 1 | locus YJL187C, strain SWE1 (second series), stronger effect = lower value 1.01 | locus YJL187C, strain SWE1, stronger effect = lower value 0.973 | locus YJR043C, strain POL32, stronger effect = lower value 1.02 | locus YJR066W, strain TOR1, stronger effect = lower value 0.968
